Results on 14 compounds are retold here after PubChem BioAssay.

Calls of active or inactive are those of the source.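 The calls were made as follows, unless noted: active = inhibition of the reporter signal at or above 50%; inactive = inhibition below 50%.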

Test [1] is described as follows: inhibitors of TNFa-induced NFkB p65 translocation, primary screen, imaging, HUVEC, MLSMR starter and 10KST1 sets (AID 438;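 active = inhibition above 20% together with a positive visual image hit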;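 also: compound added about 3h40 before a 20 min TNFalpha stimulation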;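 as to inhibition: signal is the nuclear over cytoplasmic p65 intensity ratio per well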). The conditions noted are these: HUVEC TNFa-induced p65 nuclear translocation; cell count: measured here: nuclei count (cytotoxicity indicator), at 2.08 µM; inhibition: at 2 µM, stronger effect = higher value, 0% TNFa-plus-vehicle, 100% no-TNFa wells.
The nature of test [2]: inhibitors of mutant huntingtin aggregation, primary screen, imaging, exon1htt(103Q)mCFP cells, high-content imaging (AID 483;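 active = visual image review flags a hit and inhibition of aggregation exceeds 20%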;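 also: compound exposure lasted 3 days before fixation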;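 as to nuclei count: percent of the per-plate median nuclei count of sample wells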). The settings on record: exon1htt(103Q)mCFP cell line, aggregate imaging, at 2 µM; inhibition of aggregation: stronger effect = higher value; nuclei count: measured here: cell count, toxicity.
Test [3] in a line: inhibitors of E-selectin induction by TNFa, primary screen, imaging, HUVEC, immunofluorescence, MLSMR starter and 10KST1 sets (AID 487;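 active = visually confirmed hit in the image check and inhibition above 20%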;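 as to inhibition: signal is fraction of cell area covered by stained E-selectin grains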;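 as to nuclei count: 100% = median nuclei count of all wells on the same plate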). The conditions noted are these: HUVEC TNFalpha-induced E-selectin immunofluorescence imaging, at 2 µM; inhibition: stronger effect = higher value; nuclei count: measured here: cell number, toxicity.
Test [4] addresses Voltage-gated potassium channel subunit beta-2 (Rattus norvegicus) (UniProt P62483). The test is described as follows: KvBeta enzyme negative modulators, primary screen, biochemical, NADPH fluorescence (AID 622;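 active = fluorescence slope higher than the sample average by over 3 SD, cut at about -0.22 in these data, passing the limit was not always enough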;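 also: slope of raw intensity against log time taken from 70 to 1610 s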). The conditions noted are these: recombinant KvBeta, 4-cyanobenzaldehyde reduction, at 10 µM, stronger effect = higher value.
The target is the same in test [5]. The experiment in a line: KvBeta positive modulators, primary screen, biochemical, NADPH fluorescence (AID 623;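 active = NADPH fluorescence slope more negative than the mean of all samples by about 3 SD, 99.7% confidence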;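 also: fluorescence intensity change per second fitted from 20 to 320 s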). The conditions noted are these: Recombinant KvBeta, NADPH fluorescence decrease slope, 10 min; at 10 µM; stronger effect = lower value.
The target in test [6] is Alpha-2C adrenergic receptor (Homo sapiens) (UniProt P18825). The experiment in a line: modulators of alpha2C/GIRK thallium flux, primary screen, cell-based, HEK293 alpha2C/GIRK1/2 (AID 624;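 active = fluorescence slope after compound addition differing from the mean of all screened samples at 99.7% confidence, in either direction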;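 also: slope of fluorescence ratio to pre-addition baseline per second over 15 to 24 s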). The settings on record: thallium flux BTC fluorescence, at 10 µM, actives lie on both sides.
Test [7] can be described thus: inhibitors of Sendai virus-induced IRF3 signaling, primary screen, TLR/RLR signaling modifier project, cell-based, Sendai virus stimulus, luciferase, 10K MLSCN set (AID 602276;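 active = inhibition at or above 50% at 10 µM; inactive = inhibition below 50%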;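 also: firefly luciferase from ISG56 promoter only with Renilla not read in this screen; 0% = Sendai virus plus DMSO and 100% = medium plus DMSO without virus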). The settings on record: HEK293 RL24 IRF3 luciferase reporter, at 10 µM, stronger effect = higher value. (Reporter assays use an easily measured gene product as a stand-in for the process of interest.)
Test [8] in a line: inhibitors of poly I:C-induced TLR3 signaling, primary screen, cell-based, poly I:C stimulus, luciferase, 10K MLSCN set (AID 602277). The conditions noted are these: HEK293-TLR3 RL24 IRF3 luciferase reporter, at 10 µM, stronger effect = higher value.

Chain of Voltage-gated potassium channel subunit beta-2 (Rattus norvegicus) (P62483 whole entry, looked up): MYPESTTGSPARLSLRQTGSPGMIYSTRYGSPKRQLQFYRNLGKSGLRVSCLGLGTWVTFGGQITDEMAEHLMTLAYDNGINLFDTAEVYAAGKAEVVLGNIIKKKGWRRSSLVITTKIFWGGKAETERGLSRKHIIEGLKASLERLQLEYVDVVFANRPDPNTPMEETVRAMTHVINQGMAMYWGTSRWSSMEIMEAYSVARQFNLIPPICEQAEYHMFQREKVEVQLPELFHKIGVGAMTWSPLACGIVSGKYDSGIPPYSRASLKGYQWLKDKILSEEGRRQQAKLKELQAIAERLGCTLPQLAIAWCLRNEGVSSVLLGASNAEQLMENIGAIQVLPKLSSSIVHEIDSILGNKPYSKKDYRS
Chain of Alpha-2C adrenergic receptor (Homo sapiens) (P18825 whole entry, looked up): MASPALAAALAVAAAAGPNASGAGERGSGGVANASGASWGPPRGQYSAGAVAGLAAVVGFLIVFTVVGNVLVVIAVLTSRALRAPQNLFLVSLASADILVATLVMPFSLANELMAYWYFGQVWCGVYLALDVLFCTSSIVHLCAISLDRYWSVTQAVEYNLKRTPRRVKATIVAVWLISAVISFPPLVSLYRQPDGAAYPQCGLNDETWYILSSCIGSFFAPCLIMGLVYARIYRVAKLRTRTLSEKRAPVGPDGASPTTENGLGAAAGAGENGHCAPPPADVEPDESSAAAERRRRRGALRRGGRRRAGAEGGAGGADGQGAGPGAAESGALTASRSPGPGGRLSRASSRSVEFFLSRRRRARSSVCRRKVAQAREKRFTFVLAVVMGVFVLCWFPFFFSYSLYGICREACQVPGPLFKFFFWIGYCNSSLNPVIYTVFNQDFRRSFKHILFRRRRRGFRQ

As a reminder, the inhibition is the change of the read-out against control, counted positive when it falls. `CCOc1ccc(C2C(C#N)=C(N)Oc3cc(C)n(Cc4ccco4)c(=O)c32)cc1OC` (centres undefined): in test [1], the cell count turned out to be 746. Moreover, the inhibition in test [1] is 2.4% (inactive); in test [3] it was -11.3% (inactive); in test [7] it was 7.22% (inactive); in test [8] it was 11.1% (inactive). Further, the inhibition of aggregation in test [2] is 9.6% (inactive). The nuclei count amounted to 74% in test [2] and 105% in test [3]. Besides, in test [4], the fluorescence slope was -0.491 (inactive). Moreover, in test [5], the NADPH fluorescence slope was -2e-05 (inactive). Also, the slope in test [6] is 0.00471 (inactive).

For the compound `CCSc1cc(C2C(C(=O)OC)=C(C)NC3=C2C(=O)CCC3)c(C)o1` (centres undefined), the cell count in test [1] amounted to 737. Moreover, the inhibition in test [1] was -6.1% (inactive); in test [3], -52.7% (inactive); in test [7], 16.1% (inactive); in test [8], 22.6% (inactive). Also, in test [2], the inhibition of aggregation is 8.4% (inactive). For the same compound, the nuclei count was determined as 96.3% in test [2] and 129% in test [3]. For the same compound, in test [4], the fluorescence slope is -0.593 (inactive). In addition, the NADPH fluorescence slope in test [5] was -2.7e-05 (inactive). Moreover, in test [6], the slope is 0.00339 (inactive).

In the case of `O=C(CSc1nnc(-c2ccc(Br)o2)n1Cc1ccccc1)c1ccccc1F`, the cell count in test [1] came out at 336. The inhibition in test [1] was -5.8% (inactive); in test [3] it was -35.1% (inactive); in test [7], 6.04% (inactive); in test [8], 18.1% (inactive). In addition, the inhibition of aggregation in test [2] was 11.9% (inactive). Further, the nuclei count in test [2] is 87.1%; in test [3], 96.4%. The fluorescence slope in test [4] was -0.391 (inactive). Also, the NADPH fluorescence slope in test [5] was -4.8e-05 (inactive). Further, the slope in test [6] is 0.00522 (inactive).

`Nc1nonc1N1CCCCC1`: the cell count in test [1] is 437. Moreover, the inhibition in test [1] is -8.1% (inactive); in test [3] it was 27.5% (inactive); in test [7], 4.11% (inactive); in test [8] it was 26.3% (inactive). In addition, in test [2], the inhibition of aggregation was -6.7% (inactive). In addition, the nuclei count was determined as 107% in test [2] and 104% in test [3]. In addition, the fluorescence slope in test [4] is -0.474 (inactive). Moreover, in test [5], the NADPH fluorescence slope was -4.6e-05 (inactive). For the same compound, in test [6], the slope was 0.00308 (inactive).

For the compound `CC(C)OC(=O)c1cccc(C(=O)O)n1`, the cell count in test [1] was 441. Also, the inhibition in test [1] is 4.6% (inactive); in test [3], -285% (inactive); in test [7], 11.6% (inactive); in test [8] it was 12.7% (inactive). For the same compound, the inhibition of aggregation in test [2] was -5.9% (inactive). Besides, the nuclei count in test [2] was 92.5%; in test [3], 110%. Further, in test [4], the fluorescence slope is -0.495 (inactive). For the same compound, the NADPH fluorescence slope in test [5] is -2.4e-05 (inactive). For the same compound, in test [6], the slope was 0.00557 (inactive).

With `O=C1CC(c2ccc(F)c(Br)c2)C2=C(CCCC2=O)N1` (centres undefined), in test [1], the cell count was found to be 334. For the same compound, the inhibition was -6.7% (inactive) in test [1], -63% (inactive) in test [3], -0.311% (inactive) in test [7] and 26.9% (inactive) in test [8]. In test [2], the inhibition of aggregation was -9.9% (inactive). For the same compound, the values for the nuclei count in test [2] and in test [3] were 113% and 108%, respectively. The fluorescence slope in test [4] was -0.327 (inactive). In addition, the NADPH fluorescence slope in test [5] is 4e-06 (inactive). Further, the slope in test [6] is 0.00275 (inactive).

As to `Cn1c(-c2ccccc2)cc(=O)c2ccccc21`, in test [1], the cell count was found to be 419. The inhibition is -3.8% (inactive) in test [1], -39.8% (inactive) in test [3], 9.11% (inactive) in test [7] and 16.3% (inactive) in test [8]. Moreover, the inhibition of aggregation in test [2] is 2.5% (inactive). The nuclei count in test [2] was determined as 92.7%; in test [3], 118%. Besides, the fluorescence slope in test [4] is -0.457 (inactive). Moreover, in test [5], the NADPH fluorescence slope is 3.9e-05 (inactive). The slope in test [6] was 0.00556 (inactive).

As for `O=C(CSc1nc(-c2ccccc2)cs1)NCc1ccco1`, the cell count in test [1] was determined as 200. Besides, the inhibition in test [1] was -1.3% (inactive); in test [3], -32.4% (inactive); in test [7], -27.5% (inactive); in test [8] it was -55.9% (inactive). The inhibition of aggregation in test [2] is 0.4% (inactive). Further, the nuclei count amounted to 54.4% in test [2] and 106% in test [3]. In test [4], the fluorescence slope is -0.511 (inactive). In addition, the NADPH fluorescence slope in test [5] was -3.4e-05 (inactive). Besides, the slope in test [6] was 0.00584 (inactive).

Consider `CCCC(=O)Nc1nnc(CC(=O)N2CCCC2)s1`, for which, in test [1], the cell count came to 845. The inhibition in test [1] was 4.5% (inactive); in test [3], -55% (inactive); in test [7], 14.1% (inactive); in test [8] it was 21.6% (inactive). Also, the inhibition of aggregation in test [2] was 3.1% (inactive). Besides, the nuclei count amounted to 106% in test [2] and 115% in test [3]. Moreover, the fluorescence slope in test [4] was -0.31 (inactive). The NADPH fluorescence slope in test [5] was -5.4e-05 (inactive). Moreover, in test [6], the slope is 0.006 (inactive).

For the compound `CCCN(CCC)S(=O)(=O)c1ccc(NS(C)(=O)=O)cc1`, the cell count in test [1] came out at 399. For the same compound, the inhibition in test [1] is 3.4% (inactive); in test [3], -126% (inactive); in test [7], 6.07% (inactive); in test [8], 12.8% (inactive). Also, the inhibition of aggregation in test [2] was -3% (inactive). For the same compound, the figures for the nuclei count in test [2] and in test [3] were 108% and 107%, respectively. Moreover, the fluorescence slope in test [4] was -0.391 (inactive). In test [5], the NADPH fluorescence slope was 1e-05 (inactive). Also, the slope in test [6] is 0.00362 (inactive).

In the case of `CCOc1ccccc1N1Cc2cc(C)c(C)cc2C1`, the cell count in test [1] is 576. In addition, the inhibition in test [1] was 2.9% (inactive); in test [3], -9% (inactive); in test [7], -0.273% (inactive); in test [8], -2.86% (inactive). Moreover, the inhibition of aggregation in test [2] was 22.5% (inactive). Moreover, the nuclei count came out at 110% in test [2] and 118% in test [3]. Besides, the fluorescence slope in test [4] was -0.543 (inactive). Also, the NADPH fluorescence slope in test [5] is 1.2e-05 (inactive). In addition, the slope in test [6] was 0.00798 (inactive).

As for `CCc1ccc(N(CC(=O)NC2CCCC2)S(=O)(=O)c2c(C)noc2C)cc1`, the cell count in test [1] was determined as 720. The inhibition in test [1] was -0.8% (inactive); in test [3], -48.7% (inactive); in test [7], 4.77% (inactive); in test [8], 37.7% (inactive). Moreover, the inhibition of aggregation in test [2] is -6% (inactive). The nuclei count was 97.9% in test [2] and 102% in test [3]. In test [4], the fluorescence slope was -0.569 (inactive). The NADPH fluorescence slope in test [5] was -4.6e-05 (inactive). Further, the slope in test [6] is 0.00649 (inactive).

Turning to `CCCn1c(O)c(CN2CCCC(C)C2)c(C)c(C#N)c1=O` (centres undefined), the cell count in test [1] stood at 673. The inhibition in test [1] is -16.4% (inactive); in test [3] it was -59.7% (inactive); in test [7], 13.3% (inactive); in test [8], 22.1% (inactive). In addition, the inhibition of aggregation in test [2] was 2.6% (inactive). For the same compound, the figures for the nuclei count in test [2] and in test [3] were 91.2% and 113%, respectively. For the same compound, in test [4], the fluorescence slope was -0.472 (inactive). The NADPH fluorescence slope in test [5] was -2.9e-05 (inactive). The slope in test [6] is 0.00503 (inactive).

As to `O=C(COc1ccc(Cl)cc1)NCc1nnc(SCC(=O)Nc2ccc3c(c2)OCCO3)o1`, the cell count in test [1] worked out at 375. Also, the inhibition is 0% (inactive) in test [1], -9.1% (inactive) in test [3], -4.54% (inactive) in test [7] and -2.34% (inactive) in test [8]. In addition, the inhibition of aggregation in test [2] is 4.2% (inactive). For the same compound, the nuclei count in test [2] worked out at 99.9%; in test [3], 119%. Also, the fluorescence slope in test [4] was -0.359 (inactive). The NADPH fluorescence slope in test [5] was -3.4e-06 (inactive). For the same compound, the slope in test [6] was 0.00522 (inactive).
